An excerpt weighted towards active compounds, which were near 4.3% of everything screened.
MazEF act: activators of E. coli MazEF toxin-antitoxin RNase; P0AE70; 0.32% of 350,000 active; AID 504720; FAM/BHQ RNA-DNA oligo cleavage fluorescence, 5 h; activation, % at 20 µM; in the data active means activation above about 50%
Anthrax LF prot: anthrax lethal factor protease inhibition; multiplex microsphere protease cleavage assay, LF; 0.12% of 360,000 active; inhibition, % at 10 µM; P15917; further: plate controls were buffer without enzyme for full effect and enzyme alone for no effect
Target sequence (P15917 whole entry, looked up): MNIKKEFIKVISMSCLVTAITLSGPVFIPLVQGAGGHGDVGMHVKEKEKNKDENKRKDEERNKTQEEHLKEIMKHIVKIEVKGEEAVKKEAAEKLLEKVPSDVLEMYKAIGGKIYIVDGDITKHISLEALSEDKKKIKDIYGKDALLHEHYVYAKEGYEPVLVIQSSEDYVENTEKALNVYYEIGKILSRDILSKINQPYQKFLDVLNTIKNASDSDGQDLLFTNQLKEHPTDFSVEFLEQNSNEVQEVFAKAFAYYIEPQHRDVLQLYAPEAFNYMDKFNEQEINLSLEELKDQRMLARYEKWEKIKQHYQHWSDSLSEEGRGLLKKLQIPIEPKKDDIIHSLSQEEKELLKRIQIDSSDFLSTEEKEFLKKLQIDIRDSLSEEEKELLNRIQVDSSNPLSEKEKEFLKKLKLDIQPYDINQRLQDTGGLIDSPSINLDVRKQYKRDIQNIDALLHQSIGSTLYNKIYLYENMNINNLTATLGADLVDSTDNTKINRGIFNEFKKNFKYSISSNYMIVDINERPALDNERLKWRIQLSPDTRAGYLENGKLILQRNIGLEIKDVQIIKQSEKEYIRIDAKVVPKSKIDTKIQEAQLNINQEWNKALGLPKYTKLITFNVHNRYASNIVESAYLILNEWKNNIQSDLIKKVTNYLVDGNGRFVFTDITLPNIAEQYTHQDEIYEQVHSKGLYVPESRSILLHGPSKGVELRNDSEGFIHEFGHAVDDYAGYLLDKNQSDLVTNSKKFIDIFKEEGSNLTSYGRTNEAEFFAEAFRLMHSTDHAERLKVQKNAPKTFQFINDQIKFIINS
Bead autofluor: flagged as autofluorescent in microsphere protease counterscreen; compound autofluorescence counterscreen, microsphere flow cytometry; stronger effect = higher value; fluorescence intensity (no concentration beside the values); 3.1% of 360,000 active; in the data active means fluorescence intensity above about 16000; inconclusive means no clear call, values can overlap the other calls
PfHsp40 yeast: rescue of PfHsp40-mediated yeast toxicity; growth rescue, % at 12.5 µM; S. cerevisiae expressing PfHsp40, growth rescue, ATP luminescence; AID 504582; 0.68% of 340,000 active; in the data active means growth rescue above about 28%, passing the limit was not always enough; inconclusive means no clear call, values can overlap the other calls;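 further: yeast W303a lacking pdr1 and pdr3 grown in galactose medium; growth measured after three days at 30 °C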
BoNT F protease: BoNT F light chain protease inhibition; Multiplex microsphere protease cleavage assay, flow cytometry; inhibition, % at 10 µM; 0.22% of 360,000 active; AID 588497; in the data active means inhibition above about 35%, passing the limit was not always enough; inconclusive means no clear call, values can overlap the other calls; further: plate controls were buffer without enzyme for full effect and enzyme alone for no effect
BoNT A protease: blocks Botulinum neurotoxin A light chain protease. multiplex microsphere protease substrate cleavage, flow cytometry. inhibition, % at 10 µM. 0.17% of 360,000 active; further: plate controls were buffer without enzyme for full effect and enzyme alone for no effect
Active calls of the source: *; ? = inconclusive; · = not tested or not shown. Unless noted, no stated cut-off is given here; in the data, active means inhibition above about 30%; inconclusive means no clear call, values can overlap the other calls; inactive means below that.

SMILES	MazEF act	Anthrax LF prot	Bead autofluor	PfHsp40 yeast	BoNT F protease	BoNT A protease
C/C(CC(=O)NCc1ccco1)=N\NC(=O)Cc1ccc(-c2ccccc2)cc1	79*	0	2537	-1	31	3
Cc1ccc(OCC(=O)NNC(=O)CCc2ccccc2)cc1	7	-1	7920	0	-3	0
Cc1nc2ccccc2c(=O)n1-c1ccc([N+](=O)[O-])cc1	-4	-16	3535	2	3	-2
Cc1cc(Cl)ccc1NC(=O)Nc1c(C)n(-c2ccccc2)c(=O)n1C	-4	0	22798*	-1	-1	0
C=C(C)C1CC=C(C)/C(=N/NC(=O)c2ccc(NC(=O)CC)cc2)C1 (stereo not drawn)	2	0	17225*	0	-8	?
C=CCn1c(=N)c(S(=O)(=O)c2ccc(C)c(C)c2)cc2c(=O)n3ccccc3nc21	183*	1	5659	-1	1	0
CCOC(=O)C1=C(N)Oc2cc(C)oc(=O)c2C12C(=O)N1c3c(cccc32)C(C)CC1(C)C (stereo not drawn)	-4	0	10460	0	-7	1
CCOc1cc(N2CCOCC2)c(OCC)cc1NC(=O)COC(=O)c1cc2ccccc2cc1O	2	0	2443	-1	-2	0
Cc1ccc(Cl)cc1N1CCN(C(=O)c2ccccc2SCC(=O)N2CCCC2)CC1	-1	-1	8353	1	-9	-5
O=C(NCc1cccs1)c1ccc2sc([C@H]3C[C@H](O)[C@@H](CO)O3)nc2c1	·	-8	3065	·	-7	0
O=S(=O)(CCNC1CC1)NC1CCCCC1	5	2	3457	0	-1	0
O=C(Nc1ccc(C2CCCCC2)cc1)C1CCCN(c2ncccn2)C1 (stereo not drawn)	-14	-1	22140*	1	6	?
CN(C)C(CNC(=O)CCc1nc2sc3c(c2c(=O)[nH]1)CCCC3)c1ccccc1 (stereo not drawn)	-7	2	6430	-1	12	4
O=C(Nc1ccc2c(c1)OCO2)c1cnc2n(c1=O)CCS2	-5	-6	22821*	0	-6	1
COc1ccc(CN2C(=NC(=O)C3CCCCC3)SC3CS(=O)(=O)CC32)cc1 (stereo not drawn)	-2	-3	3997	9	-8	2
COc1ccccc1N1CCN(CCN2C(=O)C3CCCN3C2=O)CC1 (stereo not drawn)	-7	-9	3603	-1	-2	-1
COc1ccc(OCCCC(=O)Nc2ccc3c(c2)OCO3)cc1	2	0	16175*	0	-2	0
COc1ccc(NC(=O)CSc2nnc(Cc3ccccc3)c(=O)n2N)cc1OC	7	0	6085	0	?	-3
CCCCNc1nc(N(C)c2ccccc2)nc(-n2ccnc2)n1	7	-4	23497*	21	-3	-1
O=C(Nc1cccc(O)c1)N1CCOCC1	0	-1	2893	-1	3	0
c1ccc(-n2ncc3c(NCCCN4CCOCC4)ncnc32)cc1	4	-2	18090*	-1	-10	-5
CCCN(CC(=O)Nc1ccccc1C)C(=O)c1ccc(=O)n(Cc2ccccc2)n1	-4	2	5701	-1	12	1
OC(COc1ccc2cc(Br)ccc2c1)CN1CCCC1 (stereo not drawn)	8	-4	23249*	1	-5	-3
Cc1ccc(C(C)C)cc1OCCOCCN1CCCC1	92*	-9	4992	3	-30	-1
Clc1ccc(OCc2nc(-c3ccncc3)no2)c(Br)c1	7	-8	4501	597*	1	0
SMILES	MazEF act	Anthrax LF prot	Bead autofluor	PfHsp40 yeast	BoNT F protease	BoNT A protease
Cn1c(=O)oc2cc(S(=O)(=O)Nc3ccc4c(c3)OCCO4)ccc21	-1	0	21945*	0	-8	?
COc1cccc(/C=N/n2cnc3ccccc32)c1OC	1	-15	16900*	-1	8	9
Cc1ccc(-c2nnc3n2N=C(c2ccc(Br)cc2)CS3)cc1	8	-12	5697	0	-8	0
CCOC1(C(F)(F)F)NC(=O)N(Cc2ccc(OC)cc2)C1=O (stereo not drawn)	3	-8	19545*	0	0	0
CCCCC(CC)c1nnc(NC(=O)c2cccs2)s1 (stereo not drawn)	6	-8	4224	264*	-2	0
O=C(CC(=O)c1ccccc1)CS(=O)(=O)c1ccccc1	5	-11	3858	60*	-9	0
COc1ccccc1-n1c(SCC(=O)Nc2ccccc2F)nc2[nH]ncc2c1=O	3	0	16242*	1	-2	?
COc1ccccc1NC(=O)c1ccc(-n2cccn2)nc1	3	1	22967*	1	-2	0
Cc1ccc(N(C)S(=O)(=O)c2csc(C(N)=O)c2)cc1C	-5	14	3712	1	1	1
CCOC(=O)C1CCCCN1Cc1cc(OC)ccc1OC (stereo not drawn)	5	-4	5036	-1	2	0
COc1ccc2nc(C)cc(SCC(=O)NNC(=O)COc3cccc4ccccc34)c2c1	3	-1	2517	-3	3	1
Cc1cc(C(=O)CSc2nnc(-c3ccc(Cl)cc3)n2C)c(C)n1CC1CCCO1 (stereo not drawn)	1	0	22941*	-2	-6	-1
NC(=O)c1ccsc1NC(=O)CCS(=O)(=O)c1ccc(F)cc1	0	0	5303	2	0	0
O=C(C1CCCCC1)N1C[C@@H](O)[C@H](n2cc(-c3ccc(F)cc3)nn2)C[C@@H]1c1ccccc1	-2	-1	2876	·	1	0
CCOc1ccccc1NC(=O)c1ccc(S(=O)(=O)N2CCOCC2)cc1	-5	-4	3062	0	-8	0
Cc1cc(C)nc(NC(=O)c2ccc(Br)cc2)n1	6	2	4483	1	?	-8
CC(C)N1CCN(c2ccc(OCC3COC(Cn4cncn4)(c4ccc(Cl)cc4Cl)O3)cc2)CC1 (stereo not drawn)	10	-8	3257	226*	-1	0
O=c1oc(/C=C/c2ccc([N+](=O)[O-])s2)nc2ccccc12	183*	7	4053	-1	?	4
O=C(Nc1ccccc1)NC1(C(=O)NCc2ccc3c(c2)OCO3)CCCCC1	-3	-1	22677*	0	2	1
C=CCn1c(C)nnc1SCC(=O)N1c2ccccc2NC(=O)C1(C)C	6	-12	4051	·	-9	-1
COc1ccccc1NC(=O)c1nnn(CC(=O)Nc2cccc(SC)c2)c1N	-14	0	22055*	0	-3	1
CNC(=O)NC(=O)COC(=O)c1ccc(-n2c(C)ccc2C)cc1	6	-3	2575	-1	-5	-1
CCc1nc2ccccc2c(=O)n1NC(=O)c1c(O)c2ccccc2n(CC)c1=O	7	2	4102	181*	-5	0
O=C(Nn1c(C2CC2)nc2ccccc2c1=O)c1ccco1	-4	-6	20747*	0	10	5
Cc1ccc(NC(=O)N/C=C/c2ccco2)c(C)c1	-13	2	16016	1	2	2
